This passage reports inhibition results from ChEMBL document CHEMBL3433997, “St. Jude Leishmania screening dataset” (2016).

The structures appear in SMILES notation.

Common to all, as to format: functional
The target of assay [1] is Solute carrier family 2, facilitated glucose transporter member 1 (Homo sapiens) (UniProt P11166). The experiment in a line: ST_JUDE_LEISH: Cytotoxicity at 2uM final concentration against transgenic Leishmania Mexicana promastigotes LmGLUT1 that are glucose transport deficient and complemented with the human glucose transporter GLUT1. Activity is measured by DNA content using SYBR green in vitro.
Sequence of Solute carrier family 2, facilitated glucose transporter member 1 (Homo sapiens) (P11166 whole entry): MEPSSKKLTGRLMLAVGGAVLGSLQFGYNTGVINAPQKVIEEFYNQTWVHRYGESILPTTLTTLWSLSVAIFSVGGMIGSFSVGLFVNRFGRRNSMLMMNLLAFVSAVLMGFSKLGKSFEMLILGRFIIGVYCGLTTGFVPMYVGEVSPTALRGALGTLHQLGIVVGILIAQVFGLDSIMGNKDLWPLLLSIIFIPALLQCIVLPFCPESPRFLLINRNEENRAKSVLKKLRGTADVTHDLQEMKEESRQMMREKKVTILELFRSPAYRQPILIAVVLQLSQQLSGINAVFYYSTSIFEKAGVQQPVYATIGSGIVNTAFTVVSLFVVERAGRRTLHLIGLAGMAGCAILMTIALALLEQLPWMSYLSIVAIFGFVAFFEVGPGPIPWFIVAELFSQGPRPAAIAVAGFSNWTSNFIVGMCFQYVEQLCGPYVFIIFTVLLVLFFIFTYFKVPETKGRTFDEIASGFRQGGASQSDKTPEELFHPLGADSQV

Assay [2] deals with Hexose transporter 1 (Plasmodium falciparum) (UniProt O97467). The experiment in a line: ST_JUDE_LEISH: Cytotoxicity at 2uM final concentration against transgenic Leishmania Mexicana promastigotes LmPfHT that are glucose transport deficient and complemented with the Plasmodium falciparum hexose transporter. Activity is measured by DNA content using SYBR green in vitro.
Assay [3] deals with Glucose transporter (Leishmania mexicana) (UniProt O61059). The experiment in a line: ST_JUDE_LEISH: Cytotoxicity at 2uM final concentration against transgenic Leishmania Mexicana promastigotes LmGT2 that are glucose transport deficient and complemented with the L. Mexicana glucose transporter 2. Activity is measured by DNA content using SYBR green in vitro.

In general, inhibition refers to the change of the read-out against control, counted positive when it falls. As to `Nc1nc(N)c2c(Oc3cccc(Cl)c3)cccc2n1`, the inhibition is 1.52% in assay [1], 1.79% in assay [2] and -1.1% in assay [3].

Take `CCNS(=O)(=O)c1ccc(Oc2ccc([N+](=O)[O-])cc2)cc1`: the inhibition was 0.11% in assay [1], -1.31% in assay [2] and -1.68% in assay [3].

`CNC(=O)COc1cc(C)c(C2CCN(CCCCNC(=O)c3ccc(-c4ccc(C(F)(F)F)cc4)cc3)CC2)cc1C`: the inhibition in assay [1] was 2.41%; in assay [2], 2.32%; in assay [3], 1.85%.

Consider `CCCC(C)NC(=O)C(N)Cc1cccc(I)c1` (configuration not stated), for which the inhibition is 1.78% in assay [1], -1% in assay [2] and 1.85% in assay [3].
